Assay outcomes as filed in PubChem BioAssay.
ELG1 genotoxic = induces genotoxicity in HEK293T cells with luciferase-tagged ELG1. HEK293T ELG1-luciferase reporter, luminescence, 16 h. hit rate 1.3% among 330,000. Potency, µM (highest dose often 46 µM), without a hit: top-dose activity change, positive = activation, actives largely listed as activators; also: % of control where 0% means no effect; nearly all actives have a fitted effect of over 60% in size
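After overnight (16 hr) compound treatment at 37 °C, ELG1-luciferase HEK293T cells were lysed with ONE-Glo; luminescence quantified 30 min later at room temperature.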
FLuc modulator = firefly luciferase modulation, counter-screen for miR-21 project; P08659; purified FLuc, Km substrates, luminescence inhibition; Potency, µM (highest dose often 57.5 µM), for the others: at the highest dose activity change, negative = inhibition, most hits filed as inhibitors; hit rate 6.9% among 360,000; AID 588342;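 also: plate controls were vehicle for no effect and reference inhibitor for full effect; nearly all actives have a fitted effect of over 55% in size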
Target sequence (P08659 whole entry, looked up): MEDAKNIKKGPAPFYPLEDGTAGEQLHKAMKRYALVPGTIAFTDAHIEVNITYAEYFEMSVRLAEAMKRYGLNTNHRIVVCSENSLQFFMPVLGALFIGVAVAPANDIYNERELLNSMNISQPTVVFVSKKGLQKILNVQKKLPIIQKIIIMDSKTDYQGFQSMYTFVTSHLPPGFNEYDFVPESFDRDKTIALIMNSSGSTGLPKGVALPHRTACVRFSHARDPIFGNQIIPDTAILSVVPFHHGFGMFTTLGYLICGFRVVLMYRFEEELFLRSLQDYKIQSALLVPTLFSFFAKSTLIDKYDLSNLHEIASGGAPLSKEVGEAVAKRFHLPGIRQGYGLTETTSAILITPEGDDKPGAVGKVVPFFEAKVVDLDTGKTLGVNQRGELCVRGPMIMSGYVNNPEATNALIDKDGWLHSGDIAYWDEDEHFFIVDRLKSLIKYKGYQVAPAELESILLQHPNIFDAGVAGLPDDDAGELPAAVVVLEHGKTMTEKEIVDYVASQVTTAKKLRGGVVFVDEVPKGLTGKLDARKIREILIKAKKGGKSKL
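Purified P. pyralis luciferase, 10 nM final, with Km-level 10 uM D-luciferin and 10 uM ATP in 50 mM Tris acetate pH 7.5, 10 mM Mg acetate, 0.01% Tween-20, 0.05% BSA; 6-point qHTS titration about 60 µM downward; luminescence read.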
NPC1 promoter act = activators of NPC1 promoter; Huh7 NPC1 promoter luciferase reporter, 24 h; Potency, µM (series often up to 9.22 µM), inactives show top-dose activation, usual class: activators; hit rate 2.4% among 320,000; AID 485313; also: % of control where 0% means no effect; nearly all actives have a fitted effect of over 60% in size
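Luminescence read-out of NPC1 promoter-driven luciferase in stably transfected Huh7 cells; compounds delivered in DMSO and left 24 h at 37C, 5% CO2, qHTS titration format.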
Rab9 prom act = activates the Rab9 promoter; Huh7 Rab9 promoter-luciferase reporter, luminescence, 24 h; Potency, µM (series often up to 9.22 µM), for the others: at the highest dose activation, negative = inhibition, usual class: activators; hit rate 2.8% among 320,000; AID 485297; also: % of control where 0% means no effect; nearly all actives have a fitted effect of over 60% in size
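Luminescence read-out: Huh7 cells stably expressing Rab9-luciferase, treated 24 h with compound at 37 °C, then lysed with luciferase reagent for 10 min at ambient before reading.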
ELG1 repair inh = inhibitors of ELG1-dependent DNA repair in HEK293T cells; hit rate 2.3% among 330,000; AID 504467; HEK293T ELG1-luciferase reporter, luminescence, 16 h; DNA damage induced by 5-fluorouridine; Potency, µM (titrated, usually from 46.1 µM), for inactives: top-dose activity change, negative = inhibition, most hits filed as inhibitors; also: % is scaled to controls: 0 for no effect and ±100 for the full control effect; nearly all actives have a fitted effect of over 55% in size
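Reporter activity after DNA damage by 5-fluorouridine is monitored. Compound-treated cells incubate 16 hr at 37 °C, then ONE-Glo is added for 30 min before luminescence reading.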
SMN2 splice enh = increases expression of the SMN2 splice variant; hit rate 2.8% among 210,000; HEK293 SMN2-luciferase splicing reporter, luminescence, 30-36 h; Potency, µM (top dose mostly 46.1 µM), for the others: at the highest dose activity change, positive = activation, most hits filed as activators; also: % of control where 0% means no effect; nearly all actives have a fitted effect of over 55% in size
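HEK293 cells carry an SMN2 minigene-luciferase reporter in which exon 7 inclusion puts luciferase in frame. Cells were seeded at 2000 cells/well, attached for 10-12 hours, then exposed to compounds for 30-36 hours at 37C before ONE-Glo luminescence.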
* marks the source's active call; other numbers are inactive results; ? = inconclusive; · = no result given; [ ] = another dose, or the depositor's remark. Only some compounds are listed: those with a hit (about 9.2% of all), similar ones and a draw of the others. Calls follow the shape of the dose curve; as a rule, active = well fitted curve in the direction sought with a large enough effect; inconclusive = small, poorly fitted or top-dose-only effect, or another doubt; inactive = no such curve, though single readings can be large; an effect the other way counts as inactive or inconclusive. Potency is read from the fitted curve at half-maximal effect.

SMILES | ELG1 genotoxic | FLuc modulator | NPC1 promoter act | Rab9 prom act | ELG1 repair inh | SMN2 splice enh
CCn1c(SCC(=O)Nc2nccs2)nnc1-c1ccc(C)cc1 | -2.7% | -5.7% | -1.6% | 0.7% | -8.3% | -3.5%
COc1cc(C=O)ccc1OCCCCOc1ccccc1[N+](=O)[O-] | 1.5% | -28.8% | -0.5% | 1.0% | 5.0% | 4.4%
Cc1[nH]nc(Nc2ccccc2)c1[N+](=O)[O-] | 3.7% | ? | 18.5% | 13.2% | ? | -7.7%
NC(=O)C1=CN(C2OC(COP(=O)(O)OP(=O)(O)OC[C@H]3O[C@@H](n4cnc5c(N)ncnc54)[C@H](OP(=O)(O)O)[C@@H]3O)C(O)C2O)C=CC1 (stereo not given in full) | · | · | 4.7%[46.1 µM] | 0.1%[46.1 µM] | · | ·
CC(=O)O[C@H]1CC2(C)[C@@H](C[C@@H](O)[C@H]3[C@@]4(C)CC[C@@H](O)[C@@H](C)[C@@H]4CC[C@@]32C)C1=C(CCC=C(C)C)C(=O)O (stereo not given in full) | · | · | 1.5%[46.1 µM] | -8.2%[46.1 µM] | · | 6.8%
COc1ccc(/C=C2\N=C3CCCCCN3C2=O)cc1 | ? | 15.1µM* | -1.1% | -2.3% | ? | ?
Cc1oc(-c2ccc(Cl)cc2)nc1CN1CCCC(C(=O)NCc2cccnc2)C1 (stereo not given) | -9.4% | -2.7% | -23.7% | -16.9% | 6.51µM* | -83.4%
Cc1cc(C(=O)NNC(=O)COc2ccccc2Cl)n[nH]1 | 1.1% | -1.0% | -0.4% | 9.2% | -1.4% | ·
COc1cc(OC)cc(OC(=O)C2CCN(C3=NS(=O)(=O)c4ccccc43)CC2)c1 | 1.3% | 5.6% | 6.7% | 7.0% | 3.2% | ·
O=C1CC(c2cc(-c3ccccc3)no2)C1 | ? | ? | ? | 2.82µM* | ? | ·
Cc1cccn2cc(-c3ccc(F)cc3)cc12 | 9.2% | ? | 1.1% | 10.4% | 17.7% | 2.5%
CC(=O)NS(=O)(=O)c1ccc(NC(=O)/C=C/c2cn(-c3ccccc3)nc2-c2ccccc2)cc1 | 0.5% | 9.53µM* | -2.8% | -3.8% | 10.8% | 7.6%
CCn1ccnc1CN1CCc2c([nH]c3ccccc23)C1CC(C)C (stereo not given) | -5.8% | -5.9% | -0.5% | -0.1% | 23.1µM* | ·
Cc1nc2c(sc3nc(N4CCOCC4)c4c(c32)CC(C)(C)OC4)c(-c2ccccc2)c1C(=O)O | -6.2% | -0.6% | -1.6% | -0.1% | 3.66µM* | ·
Cc1ccc(S(=O)(=O)N(C)c2ccc(C(=O)N3CCN(Cc4ccc5c(c4)OCO5)CC3)cc2)cc1 | -6.2% | 3.9% | -13.0% | -30.2% | 6.51µM* | -69.1%
CSc1ccc(/C=N/NC(=O)c2ccc(O)cc2)cc1 | ? | 4.78µM* | ? | 2.51µM* | ? | ?
O=C(Nc1ccc(F)cc1)Nc1nnc(SCC(=O)N2CCCCC2)s1 | · | 4.6% | · | · | · | ·
CCOCc1ccccc1Nc1ncnc2onc(-c3ccc(Cl)cc3)c12 | · | 3.7% | · | · | · | -13.0%
Cc1ccc(C(=O)O/N=C(\N)c2cccnc2)cc1[N+](=O)[O-] | ? | 12µM* | 9.6% | 1.9% | ? | ?
O=[N+]([O-])c1cc(CN2CCN(c3ccccc3)CC2)c(O)c2ncccc12 | 2.9% | 3.0% | -13.0% | -48.2% | 4.61µM* | -100.5%
O=C(O)c1cccc(-c2ccc(/C=N/NC(=O)C3COc4ccccc4O3)o2)c1 (stereo not given) | 8.6% | 23.9µM* | 0.9% | -2.3% | ? | -0.7%
Cc1ccc(NC(=O)N/C=C/c2ccco2)c(C)c1 | 4.2% | ? | 1.3% | -1.1% | 15.1% | 9.6%
O=C1/C(=C/c2ccccc2Cl)SC(=S)N1CCC(=O)N1CCCCC1CCO (stereo not given) | -8.4% | ? | -8.5% | -4.6% | -0.7% | ·
N#C/C(=C\c1ccc[nH]1)C(=O)Nc1ccccc1F | 11.6µM* | ? | 1.26µM* | 0.501µM* | ? | ·
N#C/C(=C\c1ccc[nH]1)C(=O)Nc1ccccc1Cl | ? | -16.4% | 0.708µM* | ? | ? | ·
O=C1CSC(=Nc2ccccc2[N+](=O)[O-])N1 | -1.9% | 4.2% | -2.9% | 1.3% | -6.5% | 0.8%
Cc1ccccc1-c1nnc(CS(=O)(=O)c2ccccc2)o1 | ? | 4.78µM* | 1.12µM* | 1.12µM* | ? | ·
